Reference: PubChem BioAssay
A number with no mark means an inactive call. For part of these data: Entries with a potency or affinity are not part of this list. Active and inactive are the calls of the source. Unless noted, how the calls were made is not given here.

What was measured:
[1] = antimalarial activity against Dd2 strain (AID 2302;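 active means growth inhibition above 50% at the single 2 µM test dose, taken to imply half-maximal potency below 2 µM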;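 further: 0% = DMSO untreated growth and 100% = chloroquine plus artemisinin killed control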); settings: P. falciparum Dd2 in RBCs, LDH growth readout, 72 h; at 2 µM; stronger effect = higher value
[2] = human hepatoma cell viability loss – ATP luminescence, cytotoxicity control for P. falciparum antimalarial project, primary screen (AID 2303;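 active means inhibition above 50%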;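 further: 0% = DMSO wells and 100% = digitonin-killed cells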); settings: HepG2 viability, 24-48 h, at 10 µM, stronger effect = higher value
[3] = target: L-lactate dehydrogenase (Plasmodium falciparum (isolate CDC / Honduras)) (UniProt Q27743); experiment: PfLDH activity inhibition – cell lysate, 3D7 strain, counter-screen for P. falciparum growth inhibition project (AID 2304);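 further: 0% = vehicle and 100% = reference inhibitor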; settings: P. falciparum 3D7 crude extract, LDH APAD/NBT absorbance; at 2 µM; stronger effect = higher value
[4] = inhibition of 3D7 malaria parasite growth – strain 3D7 (AID 2306);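 further: 0% = DMSO wells and 100% = chloroquine plus artemisinin control wells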; settings: P. falciparum 3D7 erythrocytic growth, LDH absorbance, 72 h; at 2 µM; stronger effect = higher value
[5] = target: Calcium-dependent protein kinase 1 (Plasmodium falciparum (isolate 3D7)) (UniProt P62344); experiment: PfCDPK1 kinase inhibitors, biochemical, TCAMS library (AID 1159585; cut-off not given, nearly all actives have IC50 up to about 0.98 µM;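 further: inhibitors leave more ATP so luminescence rises with inhibition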); settings: recombinant PfCDPK1, Kinase-Glo ATP depletion luminescence
[6] = target: Plasmodium falciparum protein kinase 6 (PK6, PF3D7_1337100) (UniProt Q8IDW1); experiment: PfPK6 kinase inhibitors, biochemical, TCAMS library (AID 1159586); settings: recombinant PfPK6, Kinase-Glo ATP depletion luminescence
[7] = target: Protein kinase 7 (PK7), Plasmodium falciparum 3D7 (PF3D7_0213400) (UniProt Q7YTF7); experiment: inhibition of Plasmodium PK7 catalytic activity – biochemical, TCAMS antimalarial set, Kinase-Glo luminescence (AID 1159587); settings: recombinant PfPK7, Kinase-Glo ATP depletion luminescence
[8] = target: Calcium-dependent protein kinase 4 (Plasmodium falciparum (isolate 3D7)) (UniProt Q8IBS5); experiment: PfCDPK4 kinase inhibitors, biochemical, TCAMS library (AID 1159588; cut-off not given, nearly all actives have IC50 up to about 0.91 µM); settings: recombinant PfCDPK4, Kinase-Glo ATP depletion luminescence
Chain of Calcium-dependent protein kinase 4 (Plasmodium falciparum (isolate 3D7)) (Q8IBS5 whole entry, looked up): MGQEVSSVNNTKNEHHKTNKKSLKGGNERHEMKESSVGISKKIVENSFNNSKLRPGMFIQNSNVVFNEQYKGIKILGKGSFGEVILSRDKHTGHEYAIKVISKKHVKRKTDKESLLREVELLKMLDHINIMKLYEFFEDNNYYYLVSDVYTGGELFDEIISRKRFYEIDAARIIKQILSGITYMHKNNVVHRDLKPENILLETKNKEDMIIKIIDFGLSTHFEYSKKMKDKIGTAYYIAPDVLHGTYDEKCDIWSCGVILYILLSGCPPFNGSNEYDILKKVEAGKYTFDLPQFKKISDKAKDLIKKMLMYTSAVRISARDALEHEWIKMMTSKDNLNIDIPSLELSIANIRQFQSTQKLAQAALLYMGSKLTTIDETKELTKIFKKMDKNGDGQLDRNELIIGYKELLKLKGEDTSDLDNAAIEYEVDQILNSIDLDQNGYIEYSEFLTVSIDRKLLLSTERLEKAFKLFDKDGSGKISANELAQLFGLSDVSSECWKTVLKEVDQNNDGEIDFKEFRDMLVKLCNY

Chain of Calcium-dependent protein kinase 1 (Plasmodium falciparum (isolate 3D7)) (P62344 whole entry, looked up): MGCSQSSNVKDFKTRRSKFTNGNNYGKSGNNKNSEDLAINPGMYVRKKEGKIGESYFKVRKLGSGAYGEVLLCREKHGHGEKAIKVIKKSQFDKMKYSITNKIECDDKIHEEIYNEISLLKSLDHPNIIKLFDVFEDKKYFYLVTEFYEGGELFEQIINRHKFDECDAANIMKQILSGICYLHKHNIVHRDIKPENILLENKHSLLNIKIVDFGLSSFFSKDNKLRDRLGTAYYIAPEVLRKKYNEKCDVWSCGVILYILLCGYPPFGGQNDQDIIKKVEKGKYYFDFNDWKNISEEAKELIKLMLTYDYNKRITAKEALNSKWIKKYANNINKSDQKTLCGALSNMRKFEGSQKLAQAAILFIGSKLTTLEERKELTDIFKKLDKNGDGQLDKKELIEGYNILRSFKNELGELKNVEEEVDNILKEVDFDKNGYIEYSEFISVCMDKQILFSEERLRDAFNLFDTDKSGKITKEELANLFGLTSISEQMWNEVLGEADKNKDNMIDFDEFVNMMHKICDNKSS
Chain of Plasmodium falciparum protein kinase 6 (PK6, PF3D7_1337100) (Q8IDW1 1-305): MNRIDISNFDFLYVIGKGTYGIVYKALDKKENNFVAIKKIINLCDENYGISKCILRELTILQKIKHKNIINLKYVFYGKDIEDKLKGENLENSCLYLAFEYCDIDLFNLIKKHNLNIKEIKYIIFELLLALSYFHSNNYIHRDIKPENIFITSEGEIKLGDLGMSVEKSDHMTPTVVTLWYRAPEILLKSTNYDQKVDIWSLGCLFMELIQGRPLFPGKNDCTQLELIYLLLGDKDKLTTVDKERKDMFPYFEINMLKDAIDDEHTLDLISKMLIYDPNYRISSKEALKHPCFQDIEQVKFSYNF
Chain of Protein kinase 7 (PK7), Plasmodium falciparum 3D7 (PF3D7_0213400) (Q7YTF7 1-343): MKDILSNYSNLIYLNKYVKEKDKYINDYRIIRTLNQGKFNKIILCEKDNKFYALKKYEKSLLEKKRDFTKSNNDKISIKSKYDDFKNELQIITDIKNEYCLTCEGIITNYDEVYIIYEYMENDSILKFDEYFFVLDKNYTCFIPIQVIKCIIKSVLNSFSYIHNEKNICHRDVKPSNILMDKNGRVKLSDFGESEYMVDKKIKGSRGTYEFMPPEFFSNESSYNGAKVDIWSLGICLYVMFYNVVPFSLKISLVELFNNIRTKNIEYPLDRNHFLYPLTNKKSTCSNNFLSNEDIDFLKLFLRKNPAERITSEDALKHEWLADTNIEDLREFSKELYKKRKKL
Chain of L-lactate dehydrogenase (Plasmodium falciparum (isolate CDC / Honduras)) (Q27743 whole entry, looked up): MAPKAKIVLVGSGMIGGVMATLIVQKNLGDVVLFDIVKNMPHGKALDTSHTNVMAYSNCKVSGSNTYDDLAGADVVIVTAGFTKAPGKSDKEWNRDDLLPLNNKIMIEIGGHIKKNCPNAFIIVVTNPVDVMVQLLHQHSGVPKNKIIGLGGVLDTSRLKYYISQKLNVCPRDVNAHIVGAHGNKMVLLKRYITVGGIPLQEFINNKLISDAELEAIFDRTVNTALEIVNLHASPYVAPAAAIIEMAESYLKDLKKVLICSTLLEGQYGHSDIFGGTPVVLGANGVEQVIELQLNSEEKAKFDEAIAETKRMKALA

SMILES | growth inhibition [1] | inhibition [2] | inhibition [3] | growth inhibition [4] | outcome [5] | outcome [6] | outcome [7] | outcome [8]
Cc1ccc(NS(=O)(=O)c2ccc(C(C)N3CCC(N4CCCCC4)CC3)cc2)cc1C (configuration not stated) | 82% (active) | 66% (active) | -2% | 97% (active) | inactive | inactive | inactive | inactive
CCN(C(=O)c1ccc(NC(=O)c2cccs2)cc1)c1nc2c(C)cccc2s1 | 85% (active) | 24% | -3% | 89% (active) | inactive | inactive | inactive | inactive
O=C(Nc1cccc(-c2cccc(-c3nc4ccccc4[nH]3)c2)c1)c1ccoc1 | 36% | 19% | 5% | 85% (active) | inactive | inactive | inactive | inactive
O=C(Nc1cccc(Cl)c1Cl)Nc1ccnc2ccccc12 | 47% | 31% | 4% | 100% (active) | inactive | inactive | inactive | inactive
CN1CCC(C(=O)Nc2cccc(-c3ccc(-c4nc5ccccc5[nH]4)cc3)c2)CC1 | 15% | 7% | 5% | 82% (active) | inactive | inactive | inactive | inactive
O=c1cc(NCCCNCc2cn(S(=O)(=O)c3ccccc3)c3ccccc23)[nH]c2ccccc12 | 29% | 17% | -2% | 91% (active) | inactive | inactive | inactive | inactive
Cc1cccc(C(=O)Nc2ccnc(N3CCC(N(C)Cc4cccc(O)c4)CC3)c2)c1 | 41% | 7% | -1% | 95% (active) | inactive | inactive | inactive | inactive
O=C(/C=C/c1ccc(Cl)c(Cl)c1)NCCCCCN1CCC(NC(=S)Nc2ccc(F)cc2F)CC1 | 18% | 20% | 1% | 100% (active) | inactive | inactive | inactive | inactive
O=C(/C=C/c1ccc(Cl)c(Cl)c1)N1CCN(C(=O)Nc2cccc(C(F)(F)F)c2)CC1 | 100% (active) | 53% (active) | 4% | 99% (active) | inactive | inactive | inactive | inactive
COc1ccc(C=NNc2cc(C)nc3ccccc23)c(OC)c1 | 94% (active) | 24% | -2% | 101% (active) | inactive | inactive | inactive | inactive
O=C(NCc1cccc(C(F)(F)F)c1)c1ccc(CNC(=O)c2ccc(O)c(-c3ccc(Cl)c(Cl)c3)c2)cc1 | 15% | 7% | 2% | 92% (active) | inactive | inactive | inactive | inactive
CCC[C@@H]([C@@H](CC1CCC(C)CC1)C(=O)N[C@@H](CO)C(=O)Nc1nccs1)N(O)C=O (some centres not stated) | 84% (active) | 0% | -2% | 100% (active) | inactive | inactive | inactive | inactive
C[C@H](NC(=O)c1cc(-c2ccc(C(C)(C)C)cc2)no1)C(=O)O (tested in a mixture with another compound) | 97% (active) | 31% | -4% | 91% (active) | inactive | inactive | inactive | inactive
COc1cc2nc(N3CCC(c4ccccc4)CC3)nc(NCc3ccc(=O)[nH]c3)c2cc1OC | 58% (active) | 12% | 0% | 100% (active) | inactive | inactive | inactive | inactive
Cc1cc(Nc2nc(NCc3cccnc3)nc3ccccc23)n[nH]1 | 33% | 11% | 1% | 101% (active) | inactive | inactive | inactive | inactive
COc1cc(Nc2nccc(Nc3ccc4c(C)[nH]nc4c3)n2)cc2ccccc12 | 82% (active) | 13% | 5% | 102% (active) | inactive | inactive | inactive | inactive
COc1ccc2nc(NC3=NC(c4ccccn4)(c4ccccn4)C(=O)N3C)[nH]c2c1 | 98% (active) | 65% (active) | 1% | 99% (active) | inactive | inactive | inactive | inactive
COc1ccc2nccc(N3CCC(NCCNCc4ccc5c(n4)NC(=O)CS5)C3)c2n1 (configuration not stated) | 5% | -4% | -4% | 100% (active) | inactive | inactive | inactive | inactive
CCn1c(-c2nonc2N)nc2cnc(Oc3cccc(NC(=O)c4ccc(OCCCN5CCCCC5)cc4)c3)cc21 | 12% | 38% | -4% | 90% (active) | inactive | inactive | inactive | inactive
Cc1cccc2[nH]c(-c3cccc(-c4cccc(NC(=O)c5ccc(=O)[nH]n5)c4)c3)nc12 | 32% | 10% | -1% | 101% (active) | inactive | inactive | inactive | inactive

SMILES | growth inhibition [1] | inhibition [2] | inhibition [3] | growth inhibition [4] | outcome [5] | outcome [6] | outcome [7] | outcome [8]
N#Cc1ccc(-c2ccc(C(=O)NC3CCN(CCN4CCC(c5cn(CCOC6CCCCO6)c6ccccc56)CC4)CC3)cc2)cc1 (configuration not stated) | 86% (active) | 48% | 2% | 99% (active) | inactive | inactive | inactive | inactive
O=C(Nc1cccc(-c2cccc(-c3nc4ccc(F)cc4[nH]3)c2)c1)c1cnc[nH]1 | 87% (active) | 13% | -1% | 100% (active) | inactive | inactive | inactive | inactive
Cc1cc(=O)c2cc(Oc3ccc(OC(F)(F)F)cc3)ccc2[nH]1 | 71% (active) | 20% | -2% | 86% (active) | inactive | inactive | inactive | inactive
CC(Nc1ccc2c(c1)CCC2)C(=O)Nc1cc(C(F)(F)F)ccc1N1CCOCC1 (configuration not stated) | 100% (active) | -3% | -1% | 100% (active) | inactive | inactive | inactive | inactive
CCN1CCN(c2cc(C)c3cc(NC(=O)c4ccc(OC)c(OC)c4)ccc3n2)CC1 | 23% | 28% | 1% | 90% (active) | inactive | inactive | inactive | inactive
N=C(N)c1ccc2nc(SCc3ccccc3)[nH]c2c1 | 100% (active) | -1% | 1% | 97% (active) | inactive | inactive | inactive | inactive
Cc1nnsc1C(=O)Nc1cccc(-c2cccc(-c3nc4ccccc4[nH]3)c2)c1 | 34% | 14% | 1% | 100% (active) | inactive | inactive | inactive | inactive
Cc1ccc(F)c(OCC2CCN(c3ccc(C(=O)NC4CC4)cn3)CC2)c1 | 95% (active) | 4% | 2% | 94% (active) | inactive | inactive | inactive | inactive
CCNC[C@H]1CCCN1CCOc1ccc(-n2cnc3cc(-c4ccc(Cl)cc4)sc3c2=O)cc1OC | 39% | 53% (active) | -11% | 97% (active) | inactive | inactive | inactive | inactive
Cc1cc(F)ccc1-c1nc(NCCCN2CCCC2=O)nc2c1ccc(=O)n2-c1c(F)cccc1F | 80% (active) | -7% | -5% | 88% (active) | inactive | inactive | inactive | inactive
O=C(Nc1cccc(CN2CCCN(Cc3ccc(O)cc3)CC2)c1)c1ccc(Cl)c(Cl)c1 | 81% (active) | 22% | -1% | 103% (active) | inactive | inactive | inactive | inactive
CCCCNCc1ccc(-c2nc(CN(Cc3ccc(Cl)c(Cl)c3)S(=O)(=O)c3ccc(NC(C)=O)cc3)cs2)cc1 | 20% | 30% | 5% | 96% (active) | inactive | inactive | inactive | inactive
CCCC(C)n1ccc2c3c(N)nc(N)nc3ccc21 (configuration not stated) | 91% (active) | 70% (active) | -2% | 94% (active) | inactive | inactive | inactive | inactive
Cc1nnc2c(NC(=O)NC3CCCC3)cc3cc(-c4ccc(CN5CCN(C)CC5)cc4)ccc3n12 | 91% (active) | 100% (active) | -1% | 99% (active) | inactive | inactive | inactive | inactive
Fc1ccc(-c2cc3ncnc(N4CCN(CCN5CCCC5)CC4)c3s2)cc1 | 40% | 25% | -1% | 98% (active) | inactive | inactive | inactive | inactive
c1cc(CNCCN2CCNCC2)cc(-c2cccc(-c3nc4ccccc4[nH]3)c2)c1 | 1% | 11% | -3% | 89% (active) | inactive | inactive | inactive | inactive
CC[C@H](NC(=O)c1ccc(NC(=O)OC(C)(C)C)cc1)C(=O)N[C@@H](CO)C(=O)NCCCCc1ccccc1 | 94% (active) | -6% | 1% | 98% (active) | inactive | inactive | inactive | inactive
CC(C)c1cccc(C(C)C)c1NC(=O)NNC(=O)c1ccc(CCN2CCC(c3nc(COCC(F)(F)F)c(-c4ccc(F)cc4)o3)CC2)cc1 | 34% | 61% (active) | -2% | 88% (active) | inactive | inactive | inactive | inactive
NC(N)=NN=Cc1ccccc1OCc1ccccc1Cl | 30% | 14% | 5% | 101% (active) | inactive | inactive | inactive | inactive
